In PubChem BioAssay AID588342 (National Center for Advancing Translational Sciences (NCATS), 2011):
Among all 360,000 compounds or so, about 25,000 (6.9%) were called active. Entries that show only a call come without a potency. Inconclusive results (about 9%) are left out. Calls come from the whole dose curve; as a rule, active = well fitted inhibition curve with a large enough effect; inconclusive = small, poorly fitted or top-dose-only effect; inactive = flat fitted curve, though single readings scatter. Only a selection was taken, and actives are over-represented in it overall.

Biological target: Luciferin 4-monooxygenase (Photinus pyralis) (UniProt P08659)
Sequence (P08659 whole entry, looked up): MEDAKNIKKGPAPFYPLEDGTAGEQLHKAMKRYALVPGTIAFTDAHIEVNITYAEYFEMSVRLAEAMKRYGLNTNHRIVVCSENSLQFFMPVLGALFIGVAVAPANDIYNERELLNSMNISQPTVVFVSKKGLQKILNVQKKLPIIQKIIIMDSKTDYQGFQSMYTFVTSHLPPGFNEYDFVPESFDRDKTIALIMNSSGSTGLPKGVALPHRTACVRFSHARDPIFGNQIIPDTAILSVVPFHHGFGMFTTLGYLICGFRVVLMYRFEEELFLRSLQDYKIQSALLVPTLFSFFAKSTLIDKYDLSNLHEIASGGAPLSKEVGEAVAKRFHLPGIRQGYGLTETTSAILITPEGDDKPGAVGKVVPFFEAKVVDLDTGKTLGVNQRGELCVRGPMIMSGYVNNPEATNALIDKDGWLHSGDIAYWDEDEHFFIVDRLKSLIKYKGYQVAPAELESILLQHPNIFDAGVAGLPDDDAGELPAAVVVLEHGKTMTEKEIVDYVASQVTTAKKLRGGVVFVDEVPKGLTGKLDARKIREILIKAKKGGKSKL
Experiment: qHTS profiling assay for firefly luciferase inhibitor/activator using purifed enzyme and Km concentrations of substrates (counterscreen for miR-21 project); note: nearly all actives have a fitted effect of over 55% in size
Details: purified FLuc, luminescence inhibition; series mostly up to 57.5 µM
Method in brief: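 Purified P. pyralis luciferase (10nM final) with 10uM D-luciferin and 10uM ATP (Km levels) in 50mM Tris acetate pH 7.5, 10mM Mg acetate, 0.01% Tween-20, 0.05% BSA; qHTS 6-point titration, ~60 µM downward; luminescence read.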
Potency is the fitted concentration of half-maximal effect.

Compound | Potency
Cc1ccc(/C=N/NC(=O)Cn2ccc(C(F)(F)F)n2)o1 | inactive
O=S(=O)(NCc1ccccc1Br)c1ccccc1Br | inactive
Cc1ccc(C)c(OCC(=O)N2CCN(C(=O)c3ccco3)CC2)c1 | inactive
CCOc1ccc(CNCc2c(C(=O)O)c(C)n(Cc3cccc(OC)c3)c2C)cc1OC | inactive
Cc1ccc(Nc2nc(CSc3nnc(-c4ccncc4)n3-c3ccccc3C)cs2)cc1 | 21.3 µM (active)
COc1ccc(-n2c(SCC(=O)Nc3ccc(Cl)c(C)c3)nc3n[nH]c(C)c3c2=N)cc1 | inactive
CCC(=O)Nc1c(C(=O)N2CCN(c3ccc(F)cc3)CC2)oc2ccccc12 | inactive
O=C(c1cc(-c2cccs2)on1)N1CCCCC1 | 23.9 µM (active)
CCc1ccccc1NC(=O)Cc1cn(C)c2ccccc12 | inactive
Cc1ccc(CNC(=O)CSc2c3c(nc4cc(Cl)ccc24)CCCC3)cc1 | inactive
CCOC(=O)CCCNC(=O)COC(=O)/C=C/c1ccc2c(c1)OCO2 | inactive
C=CCn1c(SCC(N)=O)nnc1-c1cc2c(s1)CCC(CC)C2 (stereo not drawn) | 7.57 µM (active)
COc1ccc(N2CCN(C(=O)c3ccc4c(Cl)c5c(nc4c3)CCCC5)CC2)cc1 | inactive
Cc1cccc(C)c1OC(=O)CSc1nnc(-c2ccccc2)o1 | inactive
Cc1ccc(-c2cc(N)n(Cc3cccc(Cl)c3)n2)cc1 | inactive
CCC(=O)N1c2ccccc2CC1C(=O)N1CCN(c2ccccc2F)CC1 (stereo not drawn) | inactive
S=C(NCc1ccc2c(c1)OCO2)NCc1ccco1 | inactive
CCCn1c(=O)c(C(=O)Nc2cc(C)ccn2)c(O)c2ccccc21 | inactive
S=C(Nc1cccc(Br)c1)N1CCn2cccc2C1c1cccnc1 (stereo not drawn) | inactive
CC(C)[C@H](NC(=O)OCc1ccccc1)C(=O)OCc1ccccc1 | inactive
COc1ccc(Oc2cn[nH]c2-c2ccc(OC)cc2O)cc1 | inactive
Cc1ccc(C(=O)NNC(=O)c2cc3cc4ccccc4nc3s2)cc1 | inactive
O=c1c2c(ncn1Cc1ccccc1)nc1n2CCC1 | inactive
COc1ccc(OCc2cc(C(=O)N3CCCC3)no2)c2ccccc12 | 9.53 µM (active)
Cn1c(=O)[nH]c(=O)c2c1[nH]c(=S)n2Cc1ccccc1 | inactive
O=C(CSc1ncn[nH]1)NCc1ccc2c(c1)OCO2 | inactive

Compound | Potency
O=C(c1cc(-c2ccc(Cl)s2)nc2ccccc12)N1CCOCC1 | 23.9 µM (active)
O=C(NCCCO)C(=O)Nc1c2c(nn1-c1ccc(F)cc1)CSC2 | inactive
CC1CN(C(=O)N2CCC(C(=O)NCc3ccco3)CC2)c2cc(Cl)ccc2O1 (stereo not drawn) | inactive
COc1ccc(CNC(=O)c2ccc(NC(=O)N3CC4CCCN4c4ccccc43)cc2)cc1 (stereo not drawn) | inactive
CCCC(=O)N1c2ccc(-c3csc(N)n3)cc2CC1C (stereo not drawn) | 7.57 µM (active)
Cc1nc(SCC(=O)NC2CCCCC2C)c(C#N)c(C)c1C (stereo not drawn) | inactive
CC(=O)c1cccc(NC(=O)CSc2nc3c(c(=O)[nH]2)CCC3)c1 | inactive
Cc1cc(C)nc(S/C=C/C(=O)c2ccccc2)n1 | 3.79 µM (active)
COc1ccccc1OCc1nc2ccccc2s1 | 0.601 µM (active)
COc1ccc(Br)cc1CNC(=O)c1cc(=O)[nH]c2ccc(S(=O)(=O)N3CCCC3)cc12 | inactive
COc1ccccc1Nc1cc(C(=O)NCCCN(C)C2CCCCC2)c2ccccc2n1 | inactive
CCN(CC)C(=O)c1nc[nH]c1C(=O)N(C)Cc1ccccc1 | inactive
CCC(C)c1ccc2oc(-c3ccc(NC(=O)c4cc5ccccc5o4)cc3)nc2c1 (stereo not drawn) | inactive
CCCc1nc2ccccc2c(=O)n1/N=C/c1ccc(O)c(O)c1 | inactive
CCOc1ccc(C(=O)Nc2cc(OC)ccc2OC)cc1 | 19 µM (active)
CCCCOc1ccc(-c2ncc(C(=O)OCC)c(N)n2)cc1 | 2.69 µM (active)
CCOC(=O)N1CCN(Cc2nnc(-c3ccccc3Cl)o2)CC1 | inactive
CC(=O)c1ccc(S(=O)(=O)N(C)CCCC(=O)N(C)Cc2ccccc2F)cc1 | inactive
Cc1ccc(-n2ncc3c(NCCCn4ccnc4)ncnc32)cc1Cl | 12 µM (active)
Cc1ccc(Cn2c(CCCNC(=O)C3CCCCC3)nc3ccccc32)cc1 | inactive
CCOC(=O)c1ccc(N2C(=O)c3n[nH]c(-c4ccco4)c3C2c2ccc(O)cc2)cc1 (stereo not drawn) | inactive
O=C(/C=C/c1ccccc1)N1CCN(Cc2cc(=O)n3nc(-c4ccccc4F)sc3n2)CC1 | inactive
CCOc1ccc(C(C(=O)NCCOC)N(CCOC)C(=O)CCC(=O)Nc2ccccn2)cc1 (stereo not drawn) | inactive
COc1ccc(-c2noc(CN(C)S(=O)(=O)c3ccc(C)cc3)n2)cc1 | inactive
C=CCNC(=O)c1ccc2c3n(nc2c1)-c1ccc(C)cc1CO3 | 2.39 µM (active)
CCOc1ccc(NC(=O)Cn2c(C)ccc(C#N)c2=O)cc1 | inactive

Compound | Potency
COc1ccc(Cn2c(-c3ccc(Cl)cc3)c[n+]3ccccc23)cc1 | 19 µM (active)
Cc1ccc(NC(=S)NCc2ccccc2Cl)c(C)c1 | inactive
CCOc1ccc(NC(=O)C(CC(C)C)N2Cc3ccccc3C2=O)cc1 (stereo not drawn) | inactive
CC(C)N(C(=O)CSc1nnc(NC2CC2)s1)c1ccccc1 | inactive
O=C(CCNC(=O)Cn1ccc2ccccc2c1=O)NCCC1=CCCCC1 | inactive
O=C(c1cc(-c2ccccc2O)on1)N1CCCC1 | 6.75 µM (active)
COc1ccc2c(C)c(CCC(=O)NCc3ccc(OC)c(OC)c3)c(=O)oc2c1 | inactive
CC(=O)N1c2ccccc2CC1C(=O)N1CCN(c2ccc(F)cc2)CC1 (stereo not drawn) | inactive
CCN(CC)S(=O)(=O)c1ccc(N2CCOCC2)c(NC(=O)C2CSC3(C)CCC(=O)N23)c1 (stereo not drawn) | inactive
COc1ccc(Cl)cc1NC(=O)CCC(=O)c1ccc(C)cc1 | inactive
COc1ccccc1N1CCN(C2C(=O)c3ccccc3N2C(C)=O)CC1 (stereo not drawn) | inactive
COc1ccc(OC)c(NC(=O)C2CCN(S(=O)(=O)c3ccc(C)cc3)CC2)c1 | inactive
CCOc1ccc(CCNC(=O)CN(c2ccc(C)cc2)S(=O)(=O)N(C)C)cc1OCC | inactive
Cc1ccc(NC(=O)Nc2nnc(-c3ccncc3)s2)cc1 | inactive
C#CCOc1ccc(/C=C2/C(=O)NN(c3ccccc3)C2=O)cc1OC | 0.849 µM (active)
Cc1ccc2c(=O)c(C(=O)c3cccc(Cl)c3)cn(CC(=O)NCc3ccccc3)c2n1 | inactive
Cc1ccc(NC(=O)CN(C)C(=O)Cn2nnc(-c3ccccc3)n2)cc1 | inactive
COc1cc(C(=O)OC2CCOC2=O)c([N+](=O)[O-])cc1OC (stereo not drawn) | inactive
CCN(CC)c1ccc(C(=O)OCC(=O)c2ccco2)cc1 | 15.1 µM (active)
Cc1ccccc1-n1nc(C)c2c1N=C1C(Cl)=CC(Cl)=CN1C2c1ccc(C(=O)O)cc1 (stereo not drawn) | inactive
Cc1ccc(-c2ccc(=O)n(CC(=O)NCCCN3CCCCC3)n2)cc1 | inactive
Cc1cc(CN(C)C(=O)c2cc(COc3ccc(C)c(C)c3)on2)n[nH]1 | 2.39 µM (active)
COc1ccc(C(=O)OCC(=O)c2ccc(Cl)s2)c(OC)c1OC | 21.3 µM (active)
O=C(CN1C(=O)CC(c2ccccc2)S(=O)(=O)c2ccccc21)NC1CCCC1 (stereo not drawn) | inactive
CN1CCC(N(C)S(=O)(=O)c2ccc(NC(=O)c3cccc(C#N)c3)cc2)CC1 | inactive
CCOc1cccc(CC(=O)N2CCc3c([nH]c4ccccc34)C2c2ccc(F)cc2)c1OCC (stereo not drawn) | inactive

Compound | Potency
COc1ccc(NC(=O)CSc2nc3ncccc3[nH]2)c(OC)c1 | inactive
COc1ccc(N2CCN(C3=NS(=O)(=O)C(c4cccc(Br)c4)=C3C)CC2)cc1 | inactive
O=C(OCC(=O)N1CCN(C(=O)c2ccco2)CC1)c1ccc(Cl)c(Cl)c1 | inactive
Cc1ccc(S(=O)(=O)CC(=O)Nc2sc(C)c(C)c2C(N)=O)cc1 | inactive
O=C1C=C(c2ccnc3cc(Cl)ccc23)C[C@@H](c2ccc3c(c2)OCO3)C1 | inactive
COc1ccccc1Cc1nc2ccccc2nc1SCC(=O)N1CCCc2ccccc21 | inactive
CCCCN1Cc2c(nc3cc(-c4ccccc4)[nH]n3c2=O)C1=O | 19 µM (active)
COc1cc(-c2nnc(NC(=O)C3=COCCO3)o2)cc(OC)c1OC | inactive
CCNCCC(=O)N1c2ccccc2Sc2ccc(NC(=O)OCC)cc21 | inactive
CC(Sc1ncnc2c1cnn2-c1ccccc1)C(=O)Nc1ccc(N2CCOCC2)cc1 (stereo not drawn) | inactive
COc1ccc(C)cc1N(C)C(=O)c1c(C)oc2ncnc(N3CCOCC3)c12 | inactive
COC(=O)C1CCN(C(=O)c2ccc3oc(Cc4ccc(Cl)cc4)nc3c2)CC1 | inactive
COc1ccccc1NC(=O)c1ccc(C)s1 | 13.5 µM (active)
COc1ccc(C(=O)CSc2nc(C)cc(C)n2)cc1[N+](=O)[O-] | inactive
CC(C)c1ccc(Nc2ncccc2C#N)cc1 | 15.1 µM (active)
COc1ccccc1C1C(C(=O)N2CCCCC2)=C(C)Nc2nc3ccccc3n21 (stereo not drawn) | inactive
CCCCCc1ccc(-c2ccc(OCC)cc2)nc1 | 10.7 µM (active)
O=C(Cn1c(COc2ccccc2)nc2ccccc21)Nc1cc(Cl)c(Cl)cc1Cl | inactive
O=C(COC(=O)/C=C/c1cn(-c2ccccc2)nc1-c1cccnc1)Nc1ccc(Cl)cc1Cl | inactive
O=C(Cn1c(=O)n(-c2ccc(F)cc2)c(=O)c2sc3ccccc3c21)NC1CCCC1 | inactive
Cc1c(Cl)cccc1NC(=O)C1CCCN(c2ncnc3onc(C)c23)C1 (stereo not drawn) | inactive
CCc1nn(CCCC(=O)NCc2ccccc2OC)c(=O)c2cc3occc3n12 | inactive
COc1cccc(OC)c1OCCN1CCN(C(=O)c2ccco2)CC1 | inactive
COc1ccc(N2CCN(C(=O)c3c(C)oc4nc(C)nc(N5CCCC5)c34)CC2)cc1 | inactive
Cc1cc2ncn(CCCCOc3ccccc3)c2cc1C | inactive
